HP1b binding inh = inhibitors of HP1-beta chromodomain binding to methylated histone tails; P83916; AlphaScreen HP1-beta / biotin-H3K9me3 peptide binding; Potency, µM (series often up to 114 µM), inactives show at the top dose activity change, negative = inhibition, most hits filed as inhibitors; 390,000 compounds, 0.56% hits; AID 540317; note: nearly all actives have a fitted effect of over 70% in size
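HP1-beta protein (50 nM final) preincubated 30 min at room temperature with biotinylated H3(1-18)K9me3 peptide (50 nM) in PBS pH 7.4, 0.01% Tween-20, then compound added for 30 min. AlphaScreen streptavidin donor/nickel chelate acceptor beads (10 ug/mL final), 30 min dark, luminescence read.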
GLS inh = blocks human kidney-isoform glutaminase activity. Potency, µM (highest dose often 45.5 µM), inactives show at the top dose activity change, negative = inhibition, hits mostly inhibitors. 410,000 compounds, 0.21% hits. O94925. GLS enzymatic activity, qHTS titration. AID 624170; note: % is set by controls: 0 for no effect and ±100 for the full control effect
Target sequence (O94925 whole entry, looked up, canonical isoform): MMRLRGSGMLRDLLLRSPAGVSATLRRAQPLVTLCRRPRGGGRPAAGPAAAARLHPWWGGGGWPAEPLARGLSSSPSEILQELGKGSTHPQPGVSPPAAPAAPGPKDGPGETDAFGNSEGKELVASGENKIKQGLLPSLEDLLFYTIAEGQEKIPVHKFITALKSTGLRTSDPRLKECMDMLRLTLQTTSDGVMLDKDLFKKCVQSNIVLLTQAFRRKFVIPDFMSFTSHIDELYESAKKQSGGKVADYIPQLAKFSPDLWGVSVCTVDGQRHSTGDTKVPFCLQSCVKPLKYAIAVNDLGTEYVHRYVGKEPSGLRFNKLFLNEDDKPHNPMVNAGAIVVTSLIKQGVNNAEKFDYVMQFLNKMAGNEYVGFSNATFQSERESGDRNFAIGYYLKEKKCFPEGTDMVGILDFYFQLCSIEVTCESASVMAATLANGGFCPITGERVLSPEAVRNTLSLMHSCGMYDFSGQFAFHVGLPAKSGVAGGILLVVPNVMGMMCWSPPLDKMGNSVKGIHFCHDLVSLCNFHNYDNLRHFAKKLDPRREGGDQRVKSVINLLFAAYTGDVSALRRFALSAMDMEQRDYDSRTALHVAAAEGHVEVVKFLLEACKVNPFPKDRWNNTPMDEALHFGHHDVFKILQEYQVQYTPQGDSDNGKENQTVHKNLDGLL
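Coupled fluorescence readout: glutamate oxidase/HRP/Amplex Red detect glutamate formed by hKGA from L-glutamine (1 mM solution added). Buffer 45 mM KH2PO4 pH 8.2, 0.02% Tween-20; reads at t0 and 30 min RT.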
JMJD2A Tudor = inhibitors of human JMJD2A Tudor domain; AlphaScreen JMJD2A-Tudor / H3K4me3 peptide binding; Potency, µM (titrated, usually from 114 µM), inactives show top-dose activity change, negative = inhibition, most hits filed as inhibitors; O75164; AID 504339; 390,000 compounds, 4.4% hits; note: % is set by controls: 0 for no effect and ±100 for the full control effect; nearly all actives have a fitted effect of over 50% in size
G9a block = blocks human histone lysine methyltransferase G9a. Q96KQ7. Potency, µM (titrated, usually from 102 µM), inactives show at the highest dose activity, negative = inhibition, usual class: inhibitors. G9a H3K9 monomethylation, AlphaScreen, 2 h. 350,000 compounds, 8.8% hits; note: % is set by controls: 0 for no effect and ±100 for the full control effect; nearly all actives have a fitted effect of over 75% in size
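Using a bead-based AlphaScreen, monomethylated H3K9 product from 2 h room-temperature reactions (G9a 20 nM, peptide 500 nM, SAM 20 uM) was detected with 0.5 ug/mL rabbit anti-H3K9me1 antibody.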
BAZ2B inh = inhibitors of human BAZ2B bromodomain. Q9UIF8. AlphaScreen BAZ2B-H3K14Ac peptide displacement. Potency, µM (titrated, usually from 114 µM), for inactives: top-dose activity change, negative = inhibition, actives largely listed as inhibitors. 360,000 compounds, 4.4% hits; note: % is set by controls: 0 for no effect and ±100 for the full control effect; nearly all actives have a fitted effect of over 60% in size
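Inhibition is scored as reduced AlphaScreen emission. The BAZ2B/b-H3(5-23)K14Ac complex (50 nM each) in PBS pH 7.4, 0.01% Tween-20 meets compound (up to 110 uM) for 30 min at RT before bead addition.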
* hit, by the source's call; ? = inconclusive; / = not tested or not shown; [ ] = dose if it differs, or a comment. Most compounds without a hit are left out; they make up all but 10% or so of the library. Calls come from the whole dose curve; as a rule, active = well fitted curve in the direction sought with a large enough effect; inconclusive = small, poorly fitted or top-dose-only effect, or another doubt; inactive = no such curve, though single readings can be large; an effect the other way counts as inactive or inconclusive. Potency is the fitted concentration of half-maximal effect.

SMILES	HP1b binding inh	GLS inh	JMJD2A Tudor	G9a block	BAZ2B inh
COC(=O)Nc1ccc(S(=O)(=O)N2CCCC(C(=O)N3CCCCC3)C2)cc1 (centres undefined)	15.4%	9.1%	-16.7%	2.8%	-31.8%
OC1(c2ccccc2Cl)NN=C2CCCCCN21 (centres undefined)	-20.8%	-5.9%	5.62µM*	79.4µM*	-18.0%
COc1cccc(NC(=O)C2CCN(S(=O)(=O)c3ccc4c(c3)C(C)(C)C(=O)N4C)CC2)c1	34.8%	-3.9%	-20.7%	/	1.7%
Cc1ccccc1C(=O)NC(NC(=S)Nc1ccc(S(N)(=O)=O)cc1)C(Cl)(Cl)Cl (centres undefined)	3.5%	6.8%	-31.4%	-15.1%[59 µM]	-32.9%
O=C(NC(=S)Nc1cc(S(=O)(=O)N2CCOCC2)ccc1O)c1ccco1	?	-6.4%	-23.4%	10µM*	-30.8%
c1cncc(C(c2nnnn2C2CCCC2)N2CCN(Cc3ccc4c(c3)OCO4)CC2)c1 (centres undefined)	10.8%	11.7%	-11.6%	-36.2%	-6.5%
NC(=O)CCN1CCN(Cc2nc(C(c3ccccc3)c3ccccc3)no2)CC1	21.2%	2.5%	-14.6%	-18.6%	-3.6%
CN(C)c1ccc(N/C=C/C(=O)C(C)(C)C)cc1	-53.7%	20.8%	50.1µM*	?	39.8µM*
CCOC(=O)c1c(/N=C/N(C)C)sc(/C=N/Nc2ccccc2)c1-c1ccccc1Cl	10.6%	-5.0%	?	39.8µM*	-7.0%
COc1cccc(NC(=O)/C=C/c2ccco2)c1	-1.9%	-12.3%	-29.7%	35.5µM*	-31.7%
COc1cccc(Nc2ccc(C(=O)O)cc2N)c1	-11.1%	3.16µM*	-13.6%	?	-29.7%
O=C(Nc1nnc(S(=O)(=O)N2CCOCC2)s1)c1ccccc1F	37.5%	0.0%	-7.0%	43.5%	21.7%
Cc1ccc2nc(C)cc(Nc3ccc4c(c3)OCCO4)c2c1	8.5%	16.6%	-19.2%	44.7µM*	6.7%
Cc1nc(-c2ccc(NC(=O)c3ccccc3Br)cc2)cs1	29.7%	-9.5%	-14.7%	-14.6%[59 µM]	-4.0%
CC1(C)CC(=O)C(C=NCCN2CCN(C(=O)NC34CC5CC(CC(C5)C3)C4)CC2)=C(O)C1	41.1%	3.1%	-15.5%	50.1µM*	14.5%
Cc1cc(Cl)ccc1C(O)c1ncc(-c2ccccc2C(F)(F)F)[nH]1 (centres undefined)	/	-6.2%	/	/	/
COc1ccc(NC(=O)c2ccc(NC(=O)c3nc4nc(C)cc(C)n4n3)cc2)cc1	9.5%	4.9%	-15.3%	35.5µM*	35.0%
O=C(CSc1nnc2ccc(-c3ccccn3)nn12)Nc1ccccc1	12.3%	2.2%	-6.9%	32.2%[59 µM]	9.4%
Cc1ccccc1OCC(=O)N(Cc1ccc(N(C)C)cc1)CC1CCCO1 (centres undefined)	?	19.6%	44.7µM*	15.8µM*	31.6µM*
O=C(/C=C/c1ccncc1)c1ccc2c(c1)OCCO2	28.9%	9.2%	-20.3%	50.1µM*	-37.4%
O=C(Oc1ccc2ccccc2c1Cl)N1CCCCCC1	89.1%	-3.4%	28.9%	82.0%[59 µM]	61.1%
CCOC(=O)COc1ccc(Br)cc1/C=C1\SC(N)=NC1=O	4.4%	0.8%	-31.9%	/	?
CCCOP(=O)(c1ccc(N(C)C)cc1)C(O)c1ccc(Br)cc1 (centres undefined)	9.3%	-9.2%	-13.6%	-2.1%	-27.2%
O=C(NC1CCC(c2ccccc2)CC1)c1cccnc1 (centres undefined)	17.4%	10.2%	-8.3%	/	-2.1%
Cc1ccc(C(=O)NCc2nnc(SCC(=O)Nc3ccccc3)n2C)cc1	23.2%	7.5%	-16.4%	-6.2%[59 µM]	7.9%
SMILES	HP1b binding inh	GLS inh	JMJD2A Tudor	G9a block	BAZ2B inh
COc1cccc(/C=N/NC(=S)NCCc2ccccc2)c1	-1.5%	0.9%	-28.6%	2.2%	-7.6%
N#Cc1c2ccc(O)cc2n2ccccc12	84.7%	11.2µM*	35.8%	3.98µM*	19.5%
CC(C)(C)OC(=O)N1CCC(c2cc(=O)n3[nH]cc(C(=O)NC4CCCC4)c3n2)CC1	40.6%	6.3%	-16.6%	56.2µM*	-1.0%
O=C(N/N=C/c1ccc(OC(=O)c2ccc([N+](=O)[O-])cc2)cc1)c1cccnc1	35.3%	-3.1%	-23.3%	20.7%	-27.3%
Cc1ccc(-c2nnc(SCC(=O)n3c4c(c5ccccc53)CCCC4)o2)cc1	/	/	/	-34.3%	2.8%
CCn1c2ccccc2c2nnc(NN)nc21	0.6%	14.9%	50.1µM*	?	?
CC(C)CC(NC(N)=O)C(=O)OCC(=O)NC(=O)NC1CCCC1 (centres undefined)	11.1%	7.6%	-19.6%	-5.6%[59 µM]	13.5%
O=C(CSc1nnc(-c2ccc(Cl)cc2)n1-c1ccccc1)N/N=C/c1ccccc1C(=O)O	6.7%	9.2%	-18.4%	?	-31.0%
COc1c(O)ccc(/C=N/NC(=O)c2ccc3c(c2)OCCO3)c1[N+](=O)[O-]	-11.9%	-3.0%	-17.2%	2.2%	-5.8%
CCc1ccc(NC(=O)COc2coc(CN3CCc4ccccc4C3)cc2=O)cc1	18.5%	6.0%	-6.1%	56.2µM*	4.6%
Cc1ccccc1OCc1n[nH]c(=S)n1-c1cccc(Cl)c1	36.5%	-1.0%	-24.9%	11.2µM*	-28.0%
COCCCNC(=O)c1ccc(CS(=O)(=O)c2cccc(C(F)(F)F)c2)o1	36.8%	-6.1%	-5.5%	1.1%	-13.3%
O=C1C=CC(O)(c2cc(=O)c3c(O)cc(O)cc3o2)C=C1	20.8%	18.1%	-22.5%	44.7µM*	-1.4%
COc1ccc(C2CC(c3ccccc3)=NN2C(=O)COC(=O)c2cccnc2)cc1 (centres undefined)	38.2%	0.9%	-8.1%	17.8µM*	-37.3%
CC(=O)C1=C(O)C(=O)N(CCCCCC(=O)O)C1c1ccc(N(C)C)cc1 (centres undefined)	12.0%	35.5%	31.6µM*	?	79.4µM*
COc1ccc(Cn2ccnc2)cc1Br	5.5%	-6.5%	?	?	50.1µM*
COC(=O)c1sccc1S(=O)(=O)N(CC(=O)NCc1ccc(C)cc1)c1ccc(C)cc1	30.5%	-9.9%	-22.0%	1.4%[59 µM]	-13.1%
O=c1c2ccccc2sn1-c1cc(S(=O)(=O)N2CCOCC2)ccc1N1CCCCC1	?	/	12.6µM*	/	/
Cc1cccc(NC(=S)N(C)C)c1C	32.9%	-1.3%	7.7%	2.1%	-2.4%
CN1CCc2nc3sc(C(=O)Nc4cccc(C#N)c4)c(N)c3cc2C1	-17.6%	0.5%	?	15.8µM*	?
COc1ccc(OC)c(NC2c3ccccc3C(=O)N2Cc2ccc3c(c2)OCO3)c1 (centres undefined)	?	-10.1%	44.7µM*	31.6µM*	35.5µM*
COCCN(CCOC)C(=O)CN1C(=O)NC(Cc2c[nH]c3ccccc23)C1=O (centres undefined)	-12.4%	0.4%	-2.5%	-7.7%	8.5%
COC(=O)c1ccc(C2C(C(=O)c3cc4ccccc4o3)=C(O)C(=O)N2c2cc(C)on2)cc1 (centres undefined)	-7.9%[57 µM]	0.0%	?	44.7µM*	-22.0%
CC1=Nc2ccc(C)cc2/C1=C/c1c(N)n2c(S(=O)(=O)C(C)C)nsc2nc1=O	14.9%	-0.1%	-31.0%	50.1µM*	-35.5%
COc1ccc(S(=O)(=O)NCc2ccccn2)cc1NC(=O)c1ccccc1	7.5%	-12.5%	-2.8%	-44.8%	-23.9%
O=C(COc1ccccc1)NC(=S)N1CCc2ccccc21	-5.4%	11.9%	-24.9%	28.2µM*	-34.6%

Compound activity: PubChem BioAssay, National Center for Advancing Translational Sciences (NCATS)
